Screening results: PubChem BioAssay, several laboratories
This is a sample that favours compounds with a hit; in the whole collection about 4.2% have one here.
NALP1 inh: blocks the NALP1 inflammasome reconstituted in yeast; actives 0.61% (n = 280,000); AID 2071; S. cerevisiae NALP1/ASC/caspase-1 growth, X-gal OD620, 72 h; inhibition, % at 10 µM; in the data active = inhibition mostly above about 24%, no sharp cut-off; inactive = mostly below about 32%
TIM10 inh: inhibits growth of TIM10 yeast strain; S. cerevisiae TIM10 strain growth, BacTiter-Glo luminescence, 24 h; inhibition, % at 10 µM; actives 1.4% (n = 330,000);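 active = inhibition of 40% or more at the single tested concentration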;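 also: wild-type TIM10 isogenic control strain grown at permissive 25 °C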
tim23-1 inh: inhibits growth of tim23-1 mutant yeast; S. cerevisiae tim23-1 growth, BacTiter-Glo luminescence, 24 h; inhibition, % at 20 µM; actives 1.3% (n = 330,000); AID 463212;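 active = growth inhibition of the mutant yeast at or above 50%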;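 also: temperature-sensitive mutant grown at 25 °C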
tim10-1 inh: tim10-1 yeast growth inhibition | S. cerevisiae tim10-1 ts strain growth, BacTiter-Glo, 24 h | AID 463190 | actives 2.2% (n = 330,000) | inhibition, % at 20 µM;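 active = inhibition of at least 40%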;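 also: mutant grown at 25 °C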
NLRP3 yeast inh: inhibitors of NALP3 inflammasome in yeast. Yeast reconstituted NLRP3/ASC/caspase-1, beta-gal luminescence, 24 h. inhibition, % at 10 µM. actives 0.39% (n = 330,000). AID 2825;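 active = inhibition of 50% or more; inactive = inhibition below 50%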
V-ATPase pH: regulators of yeast V-ATPase proton transport | S. cerevisiae, pHLuorin cytosolic pH fluorescence | response, % at 10 µM | actives 0.37% (n = 350,000); in the data active = response mostly above about 7.3%, no sharp cut-off; inactive = mostly below about 5.4%; also: actives read high
NALP3 confirm: NALP3 inhibition confirmation in yeast; shares compounds with NLRP3 yeast inh; yeast expressing human NALP3, luminescence; inhibition, % at 10 µM; actives 81% (n = 1,300); AID 435006; in the data active = inhibition above about 48%
Casp1-ASC yeast: active in yeast caspase-1-ASC counter-screen for NALP3 inhibitors; shares compounds with NLRP3 yeast inh; yeast expressing Caspase-1-ASC, luminescence counter screen; inhibition, % at 10 µM; actives 66% (n = 1,000); AID 488784
NALP3 retest: yeast NALP3 inhibition, confirmed on retest. shares compounds with NLRP3 yeast inh. yeast expressing human NALP3, luminescence read-out. inhibition, % at 10 µM. actives 53% (n = 1,000)
tim10-1 confirm: confirmation of tim10-1 mutant yeast growth inhibitors. AID 463213. actives 56% (n = 7,400). shares compounds with tim10-1 inh. S. cerevisiae tim10-1 ts strain growth, BacTiter-Glo, 24 h. inhibition, % at 20 µM;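 active = inhibition of yeast growth at or above a set limit in either of two repeat tests at 20 µM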;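 also: tim10-1 mutant grown at permissive 25 °C to find synthetic lethal compounds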
TIM10 conf: confirmation of TIM10 yeast growth inhibitors; shares compounds with TIM10 inh; S. cerevisiae tim10 strain growth, BacTiter-Glo luminescence, 24 h; inhibition, % at 10 µM; actives 63% (n = 4,600);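 active = inhibition of yeast growth at or above a set limit in either of two replicates at 10 µM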; also: this counterscreen used the strain with wild-type TIM10
A number is an active result; – = inactive; · = no result shown; ! = a repeat was not active. Rule as the data show it, unless noted: active = inhibition above about 50%; inactive = the rest.

SMILES	NALP1 inh	TIM10 inh	tim23-1 inh	tim10-1 inh	NLRP3 yeast inh	V-ATPase pH	NALP3 confirm	Casp1-ASC yeast	NALP3 retest	tim10-1 confirm	others
Cc1cc2c(cc1C)CSC(c1ccccc1O)SC2	–	–	–	62	59	–	64	63	55	35
O=C(Nc1nccs1)c1cc2c(s1)-c1ccccc1OC2	–	–	–	59	54	–	67	–	–	–
O=C(CC1S/C(=N/N=C/c2c[nH]c3ccc(OCc4ccccc4)cc23)NC1=O)Nc1ccccc1 (stereo unspecified)	–	–	–	–	–	–	·	·	·	·
O=C(CN(C1CCCCC1)S(=O)(=O)c1ccc(F)cc1)Nc1ccc2c(c1)OCO2	–	–	–	45	51	–	56	–	–	–
O=C(O)c1ccc(N=Nc2c(O)ccc3ncccc23)cc1	–	–	–	42	55	–	82	54	53	34
O=C(NCCCCc1ccccc1)c1cccc(NC(=O)c2ccccc2)c1	·	·	·	·	·	–	·	·	·	·
O=C(O)CCC(=O)Nc1nc2nccc(-c3ccccc3)n2n1	–	–	–	–	–	–	·	·	·	·
CCC(C)(C)n1nnnc1C(c1cccs1)N1CCc2ccccc21 (stereo unspecified)	–	50	–	–	–	–	–	·	·	·	TIM10 conf=34
CC1CC1C(=O)Nc1ccc(-c2ccccc2)cc1 (stereo unspecified)	–	43	–	–	51	–	64	·	·	·	TIM10 conf=36
Cc1nc2ccccc2c(=O)n1/N=C/c1ccc(N(C)C)cc1	–	–	–	–	–	–	·	·	·	·
CC1=C/C(=N\OS(=O)(=O)c2ccccc2)C(C)=CC1=O	–	87.1	–	91.3	–	–	–	·	·	80.0	TIM10 conf=–
Cc1ccc2c(c1)sc(=NC(=O)c1cccs1)n2C	–	59	–	–	58	–	–	–	–	·	TIM10 conf=60
Cc1ccc(S(=O)(=O)N2CCN(CC(=O)Nc3ccc4c(c3)CCC4)CC2)cc1C	–	–	–	–	–	–	·	·	·	·
CC(Oc1ccc(F)cc1)C(=O)Nc1nc(-c2ccccn2)cs1 (stereo unspecified)	·	–	–	42	55	–	73	82	74	–
O=C1/C(=C/c2ccccc2[N+](=O)[O-])COc2ccccc21	–	79	–	–	71	–	62	85	74	·	TIM10 conf=89
C[C@H](O)[C@@H]1CN2CCc3c([nH]c4ccccc34)[C@@H]2C[C@@H]1N(C)C(=O)Nc1ccc(F)cc1	·	·	·	·	·	–	·	·	·	·
CCCSc1ccc2nc(-c3ccccc3)cn2c1	–	–	–	45	51	–	61	72	61	–
CC(NC(=O)NC(=O)c1ccc(Cl)cc1)c1ccccc1 (stereo unspecified)	–	–	–	–	–	–	·	·	·	·
O=C(Nc1ccc(Cl)cn1)C1CC1	–	–	–	–	–	–	·	·	·	·
Cn1c(=O)c(C(=O)NNC(=O)c2ccc(Br)cc2)c(O)c2ccccc21	–	64	–	–	60	–	78	·	·	·	TIM10 conf=59
Cc1ccc(Sc2ccc(NC(=O)CCl)cc2)c(C)c1	–	59	–	–	58	·	69	78	58	·	TIM10 conf=43
CN(C)c1cc2c(c(N(C)C)c1)C(=O)c1ccccc1C2=O	–	–	–	44	52	–	–	51	–	34
O=c1nc2onnc2c(C=NO)[nH]1	·	·	·	·	·	–	·	·	·	·
O=C(N/N=C/c1c(Cl)nc2ccccn2c1=O)c1cccnc1	–	–	–	–	–	–	·	·	·	·
CCn1ncc(C(=O)Nc2cc(C)on2)c1C	–	–	–	–	–	–	·	·	·	·
SMILES	NALP1 inh	TIM10 inh	tim23-1 inh	tim10-1 inh	NLRP3 yeast inh	V-ATPase pH	NALP3 confirm	Casp1-ASC yeast	NALP3 retest	tim10-1 confirm	others
COc1ccc(C2N(c3cc(Cl)ccc3OC)C(=O)C3CCCN32)cc1OC (stereo unspecified)	–	–	–	–	–	–	·	·	·	·
CC(=O)c1ccc(-n2nncc2C(C)(C)C)cc1	–	–	–	–	–	–	·	·	·	·
CC(C)(C)C(=O)/C(=C\c1ccc([N+](=O)[O-])cc1)n1cncn1	55	61	–	–	74	·	65	·	·	·	TIM10 conf=–
CC(=O)c1ccc(NC(=S)NC(=O)Cc2ccc(Cl)cc2)cc1	–	–	–	–	–	–	·	·	·	·
COc1ccc(N2CCN(C(=O)Nc3cccc(C(F)(F)F)c3)CC2)cc1	–	49	–	55	–	–	–	·	·	41	TIM10 conf=–
Cc1sc2ncnc(Oc3ccc(-n4ccnc4)cc3)c2c1C	–	69	–	52	53	–	61	69	–	53	TIM10 conf=–
C=CCNc1nc(Cl)nc(Nc2ccc(OCC)cc2)n1	–	–	–	–	52	–	–	–	–	·
CCCc1[nH]n(-c2nc3ccccc3s2)c(=O)c1C=NCCCOC	–	–	–	–	–	–	·	·	·	·
C=CCn1c(=O)c(C(=O)Nc2cc(C)ccn2)c(O)c2ccccc21	–	–	–	–	–	–	·	·	·	·
CN(CCO)c1cc(Sc2nc3ccccc3s2)c2nonc2c1[N+](=O)[O-]	–	52.5	–	40.5	62.1	–	64.6	·	·	39.2	TIM10 conf=25.5
CSc1ccccc1NC(=O)COc1nsnc1N1CCOCC1	–	–	–	–	–	–	·	·	·	·
CC(=O)c1cnc2nc(SCc3ccc(Cl)cc3)nn2c1C	–	–	–	–	53	–	71	64	50	·
CC(C)COP(=O)(OCC(C)C)C(Nc1ccccc1)c1ccc(F)cc1 (stereo unspecified)	–	–	–	–	–	–	·	·	·	·
c1ccc(-n2ncc3c(N4CCCCC4)ncnc32)cc1	–	–	–	–	60	–	61	69	61	·
CC(C(=O)OCC(=O)c1ccc([N+](=O)[O-])cc1)N1C(=O)C2C3CCC(C3)C2C1=O (stereo unspecified)	–	–	–	–	–	–	·	·	·	·
COc1cc2c(cc1OC)CN(C(=O)/C=C/c1cc(OC)c(OC)c(OC)c1)CC2	–	–	–	–	–	–	·	·	·	·
COc1ccc(NS(=O)(=O)c2cc(NC(=O)Cc3n[nH]c(=O)c4ccccc34)ccc2OC)cc1	·	·	·	·	·	–	·	·	·	·
O=C(CC1N=C(Cc2ccccc2)NNC1=O)N/N=C/c1ccc([N+](=O)[O-])cc1 (stereo unspecified)	–	–	–	–	–	–	·	·	·	·
NC(=NCCCCCCN=C(N)/N=C(\N)Nc1ccc(Cl)cc1)/N=C(\N)Nc1ccc(Cl)cc1	–	–	–	66	69	–	74	61	52	41!
